Laboratory results published in PubChem BioAssay (NCATS).
Results filed as inconclusive are left out. The source made the active and inactive calls. Calls follow the shape of the full dose curve.

assay: Primary qHTS to identify inhibitors of SARS-CoV-2 cell entry (AID 1645846); conditions: SARS-CoV-2 pseudovirus cell entry assay, luminescence; activity change, negative = inhibition: at 57.1 µM (top of the series) unless noted; also: nearly all actives have a fitted effect of over 45% in size
Outline: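 HEK293-ACE2 (Expi293F, stable hACE2), 1500 cells/well, o/n 37C; cpd 23 nL pin, 1 h; MLV-PP w/ SARS-CoV-2-S (Wuhan-Hu-1, Δ19 C-term); 48 h 37C; Bright-Glo luminescence; normalized vs S-PP and bald PP.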
Potency is read from the fitted curve at half-maximal effect.

Row | Compound | activity change, negative = inhibition | Potency
1 | O=C(Nc1ccnc(NC(=O)C2CC2)c1)c1c(Cl)cccc1Cl | -97% | 
2 | CC1(C)C(N(O)C(=O)Nc2ccc(Cl)cc2)N(c2ccc(Cl)cc2)C(=O)N1CC(=O)N/N=C/C=C/c1ccc([N+](=O)[O-])o1 (configuration not stated) |  | 17.8 µM (active)
3 | COc1cccc2c1C(=O)c1c(O)c3c(c(O)c1C2=O)C[C@@](O)(/C(CO)=N/NC(=O)CCCCCN1C(=O)C=CC1=O)C[C@@H]3O[C@H]1C[C@H](N)[C@H](O)[C@H](C)O1 |  | 1 µM (active)
4 | CNCCCOc1cc(F)c(-c2c(Cl)nc3ncnn3c2N[C@@H](C)C(F)(F)F)c(F)c1 | -85.4% | 
5 | Fc1ccc2[nH]ccc2c1-c1nc(N2CCOCC2)c2sc(CN3CCN(CC4CC4)CC3)cc2n1 |  | 31.6 µM (active)
6 | COc1nnc2ccc(N3CCC(c4ccc(OCCN5CCN(C)C(=O)[C@H]5C)cc4)CC3)nn12 |  | inactive
7 | Cc1c(NC(=O)c2cc(C(N)=O)nc3cc(F)ccc23)c(C(F)(F)F)nn1Cc1ccc(C#N)cc1 | -65.9% | 
8 | CC1=C(CO)C(=O)O[C@@H]([C@@H](C)[C@H]2CC[C@H]3[C@@H]4C[C@H]5O[C@]56[C@@H](O)C=CC(=O)[C@]6(C)[C@H]4CC[C@]23C)C1 |  | 1.26 µM (active)
9 | O=C(NO)c1cnc(N2C[C@H]3C[C@@H]2CN3c2cc(C(F)(F)F)ccn2)nc1 |  | inactive
10 | Cc1cc(CS(=O)(=O)c2ccccc2)cc(OCc2ccc(CN3CCC[C@@H]3CO)cc2)c1 |  | 12.6 µM (active)
11 | C[C@]12CC[C@H](O)C[C@H]1CCC1C2CC[C@]2(C)[C@@H](c3ccc(=O)oc3)C[C@H]3O[C@]132 (some centres not stated) |  | 7.08 µM (active)
12 | CN1CCN(c2ccc(OC(F)(F)F)c(Nc3ncc4c(n3)-c3c(c(C(N)=O)nn3CCO)CC4)c2)CC1 | -77.5% | 
13 | COc1ccc(/C=C\c2cc(OC)c(OC)c(OC)c2)cc1O | -68.5% | 
14 | N#Cc1cccnc1N1CCN(C(=O)c2cccc(Cc3n[nH]c(=O)c4ccccc34)c2)CC1 | -93.1% | 
15 | FC(F)(F)c1ccc(/C=C/c2nc(COc3ccc(CCCCn4ccnn4)cc3)co2)cc1 | -95.9% | 
16 | O=C(NO)c1cnc(NC2(c3ccccc3)CC2)nc1 |  | inactive
17 | CNCCn1c(=O)c2cc(OC)c(OC)cc2c2cnc3cc4c(cc3c21)OCO4 | -98.1% [at 11.3 µM] | 
